# Experimental data as given in PubChem BioAssay AID720517 (National Center for Advancing Translational Sciences (NCATS), 2013).
# Records with an inconclusive call do not appear. Unmarked numbers belong to inactive results. Calls follow the shape of the dose curve; as a rule, active = well fitted activation curve with a large enough effect; inconclusive = small, poorly fitted or top-dose-only effect; inactive = flat fitted curve, though single readings scatter.
# Assay: qHTS for Inhibitors of Cell Surface uPA Generation: FP59 Counterscreen for Cherry-picked Compounds; also: 0% is about no effect
# Details: FP59 anthrax toxin cytotoxicity counterscreen, cells; series mostly up to 115 µM; activity (protection from FP59): at the top concentration
row,SMILES,activity (protection from FP59)
1,Cc1cc(C)c(NC(=O)Cn2nnc(C(=O)NCc3ccc4c(c3)OCO4)c2N)c(C)c1,0.198%
2,Cc1nn(CC(=O)OCC(=O)NC(C)c2ccccc2)c(C)c1[N+](=O)[O-] (centres undefined),0.0139%
3,CCOc1ccc(/C=N/NC(=S)Nc2c(C)cccc2C)cc1,-1.17%
4,Cc1cccc(NC(=O)C2CCCN(S(=O)(=O)c3cccc4cccnc34)C2)c1 (centres undefined),-1.41%
5,CCOC(=O)c1c(NC(=O)COc2ccccc2C#N)sc2c1CC(C)(C)NC2(C)C,-1.65%
6,CC(=O)NCCc1cnc[nH]1,-1.32%
7,COc1ccc(Cl)cc1NC(=O)CSc1nc(=O)n(CCN(C)C)c2c1CCCC2,-1.62%
8,CC1C2=C(CC(C)(C)CC2=O)NC2=C1C(=O)CC(C)(C)C2,-1.24%
9,Nc1cc(=O)[nH]c(SCC(=O)Nc2cccc([N+](=O)[O-])c2)n1,-1.38%
10,CCOC(=O)CN1C(=O)N[C@@H](c2ccco2)C(C(=O)OC)=C1C,3.64%
11,COc1cccc(CN(C)C(=O)c2cc(S(=O)(=O)N3CCCC3)ccc2C)c1OC,-1.14%
12,Cc1ccc(S(=O)(=O)NC(=O)Nc2nccs2)cc1,-1.39%
13,Cn1c(C2CCCCC2)nc2cc(N)ccc21,-1.49%
14,O=C(Nc1ccnn1C1CCN(CCCC2CCCC2)CC1)c1ccccc1,-1.38%
15,CC(C)CN(C(=O)CN1CCC(C)CC1)c1c(N)n(CC(C)C)c(=O)[nH]c1=O,-1.42%
16,CC(C)(C)OC(=O)NCCCCCNC(=O)c1[nH]cnc1C(=O)Nc1ccc(Cl)cc1,-1.08%
17,CSc1ccccc1OCc1cc(C(=O)NCCCn2nc(C)cc2C)no1,-1.14%
18,Cc1ccc(C(=O)COc2cc(O)c3c(=O)cc(-c4ccccc4)oc3c2)cc1,-1.17%
19,COC(=O)c1cc(CNC(=O)c2ccc(N3CCCC3)c([N+](=O)[O-])c2)ccc1OC,-1.29%
20,CCCCNC(=O)c1cc2c(-c3ccc(Cl)cc3)nn(C)c2s1,-1.37%

row,SMILES,activity (protection from FP59)
1,Cc1cccc(C(=O)NC2CCN(CC(=O)N3CCOCC3)CC2)c1,-1.38%
2,COc1ccc2cc(CCNC(=O)c3ccc4c(c3)OCO4)c(=O)[nH]c2c1,-1.1%
3,CN1CCN(C2=Nc3ccccc3Oc3ccc(Cl)cc32)CC1,-1.01%
4,COCCN1C(=O)C(=O)/C(=C(/O)c2ccc(S(=O)(=O)N3CCOCC3)cc2)C1c1cccc([N+](=O)[O-])c1 (centres undefined),-1.51%
5,Cc1nc2ncccn2c1-c1csc(Nc2ccc(S(N)(=O)=O)cc2)n1,-0.455%
6,COCCOC(=O)C1=C(C)NC(=O)NC1c1cccc2ccccc12 (centres undefined),-1.34%
7,O=C(COC(=O)c1cc([N+](=O)[O-])ccc1NCCO)NCc1cccs1,-1.43%
8,CN(C(=O)c1ccccc1C(=O)OCC(=O)NCc1ccccc1)C1CCCCC1,-1.19%
9,CCC(NC(=S)NCc1ccc(F)cc1)c1ccccc1 (centres undefined),3.04%
10,COc1cccc(NC(=O)c2nnn(CC(=O)Nc3cc(C)cc(C)c3)c2N)c1,-1.39%
11,COc1ccc(C(=O)c2sc(Nc3ccccc3)nc2N)cc1,-1.2%
12,Cc1ccc(S(=O)(=O)N2CCC(C)CC2)cc1,-1.49%
13,CC(/C=C/C1(O)C(C)CC(O)CC1(C)C)OC1OC(CO)C(O)C(O)C1O (centres undefined),-1.29%
14,COc1ccc(C(=O)NCC(=O)N/N=C/c2c(C)[nH]c3ccccc23)cc1,-1.27%
15,COc1ccc(CNC(=O)C2CCC(CNS(=O)(=O)c3ccc(C)cc3)CC2)cc1 (centres undefined),-1.41%
16,CCCOc1ccc(S(=O)(=O)NNC(=O)c2cc3ccccc3o2)cc1,-0.614%
17,COc1ccc(/C(N)=N/OC(=O)Cc2ccccc2OC)cc1,-1.48%
18,CC1CCCN(C(=O)c2ccc(CNc3c(N4CCCCC4)c(=O)c3=O)cc2)C1 (centres undefined),-1.34%
19,Cc1cc(OC(C)C(=O)NCc2ccccn2)c2c(C)cc(=O)oc2c1 (centres undefined),-1.49%
